JMJD2A Tudor inh – inhibitors of human JMJD2A Tudor domain | AID 504339 | Potency, µM (doses to about 114 µM), hits mostly inhibitors | AlphaScreen JMJD2A-Tudor / H3K4me3 peptide binding | O75164 | 390,000 tested, 4.4% active; also: nearly all actives have a fitted effect of over 50% in size
PLK1 PBD block – inhibitors of human PLK1 polo-box domain binding; P53350; Plk1 PBD binding of FITC phosphopeptide, fluorescence polarization; Potency, µM, most hits filed as inhibitors; 360,000 tested, 2.8% active; AID 720504; also: series mostly up to about 57 µM; nearly all actives have a fitted effect of over 65% in size
BAZ2B block – BAZ2B (human) inhibition. Q9UIF8. AlphaScreen BAZ2B-H3K14Ac peptide displacement. Potency, µM (highest dose often 114 µM), actives largely listed as inhibitors. 360,000 tested, 4.4% active. AID 504333; also: nearly all actives have a fitted effect of over 60% in size
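In this displacement format the biotinylated H3(5-23) peptide acetylated at Lys14 serves as ligand at 50 nM, with BAZ2B at 50 nM in PBS pH 7.4 containing 0.01% Tween-20. Donor and acceptor beads are 10 ug/mL final.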
G9a block – blocks human histone lysine methyltransferase G9a | 350,000 tested, 8.8% active | Potency, µM (series often up to 102 µM), most hits filed as inhibitors | G9a H3K9 monomethylation, AlphaScreen, 2 h | Q96KQ7; also: nearly all actives have a fitted effect of over 75% in size
Target sequence (Q96KQ7 913-1193 limits assumed): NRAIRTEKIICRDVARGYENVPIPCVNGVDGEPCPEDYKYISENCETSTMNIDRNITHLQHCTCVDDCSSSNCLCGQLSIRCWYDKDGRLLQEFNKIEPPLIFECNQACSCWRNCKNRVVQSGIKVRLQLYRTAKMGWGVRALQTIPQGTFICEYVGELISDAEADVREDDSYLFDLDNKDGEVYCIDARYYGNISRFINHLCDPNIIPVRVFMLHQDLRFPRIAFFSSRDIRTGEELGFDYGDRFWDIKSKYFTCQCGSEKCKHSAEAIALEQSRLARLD
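Readings reflect AlphaScreen signal from monomethyl-H3K9 antibody detection. HMT at 20 nM; substrate b-H3K9 500 nM; cofactor SAM 20 uM; 2 h RT reaction; compounds tested as titrations in qHTS with 15 min preincubation.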
HP1b binding inh – inhibitors of HP1-beta chromodomain binding to methylated histone tails. Potency, µM (highest dose often 114 µM), hits mostly inhibitors. P83916. AlphaScreen HP1-beta / biotin-H3K9me3 peptide binding. AID 540317. 390,000 tested, 0.56% active; also: nearly all actives have a fitted effect of over 70% in size
Target sequence (P83916 whole entry, looked up): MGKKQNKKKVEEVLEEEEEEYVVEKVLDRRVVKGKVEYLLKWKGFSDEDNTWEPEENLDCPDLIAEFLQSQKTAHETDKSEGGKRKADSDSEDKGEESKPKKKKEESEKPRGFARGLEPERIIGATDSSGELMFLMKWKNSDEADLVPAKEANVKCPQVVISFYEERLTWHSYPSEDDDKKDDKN
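Compound inhibition of the preformed complex between 50 nM HP1-beta and 50 nM biotinylated H3K9me3 peptide was read by AlphaScreen. Buffer was PBS pH 7.4 with 0.01% Tween-20. Incubations ran 30 min at room temperature, with 10 ug/mL donor/acceptor beads.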
Sfp PPTase inh – blocks B. subtilis Sfp PPTase activity | 310,000 tested, 3.5% active | Biochemical Sfp PPTase activity, qHTS | AID 1490 | Potency, µM, most hits filed as inhibitors;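 also: the enzyme is Sfp with the accession as filed and its product quenches rhodamine fluorescence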
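Step 1, compound plus 15 nM Sfp-PPTase, 15 min, room temperature. Step 2, add rhodamine-CoA (5 uM) and BHQ-2-YbbR (12.5 uM). Step 3, read 525/598 nm fluorescence at 0 and 30 min.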
A number is an active result; i = inactive; ? = inconclusive; nt = no result shown; ! = not active in a repeat; [ ] = another dose, or the depositor's remark. Rows were chosen to be rich in hits. Some 12% of all compounds tested hit in one or more screens of this group. Calls follow the shape of the dose curve; as a rule, active = well fitted curve in the direction sought with a large enough effect; inconclusive = small, poorly fitted or top-dose-only effect, or another doubt; inactive = no such curve, though single readings can be large; an effect the other way counts as inactive or inconclusive.

SMILES	JMJD2A Tudor inh	PLK1 PBD block	BAZ2B block	G9a block	HP1b binding inh	Sfp PPTase inh
Cc1cccc(C)c1NC(=O)COC(=O)Cc1ccsc1	i	i	i	i	i	i
CCCN1C/C(=C/c2ccc3c(c2)OCO3)C(=O)/C(=C/c2ccc3c(c2)OCO3)C1	22µM	i	50µM	?	?	40µM
Cn1cc(CN2CCC(n3nccc3NC(=O)CCOc3ccccc3)CC2)cn1	i	i	i	i	i	i
Cc1ccc(S(=O)(=O)N2CCN(C(=O)COc3ccc(NC(=O)c4ccco4)cc3)CC2)cc1	?	17µM	i	i[12.7 µM]	i	i
COCCNC(=O)[C@H](C)/C=C(\c1cccnc1)C(NC(=O)OCc1ccccc1)c1ccc(C(=O)OC)cc1 (stereo partly specified)	nt	nt	nt	nt	nt	i
COC(=O)C1CCN(C(=O)CCC2CCCCC2)CC1	i	i	i	7.1µM	i	i
CC(C)CN1CC(C)C(=O)NC1=S (stereo unspecified)	i	i	nt	nt	i	nt
Cc1ccc2cc(CN(Cc3ccccc3)Cc3nnnn3C3CCCC3)c(=O)[nH]c2c1	i	i	i	i[12.7 µM]	i	i
NNc1cc([N+](=O)[O-])cc2c1C(=O)N(Cc1ccccc1)S2=O (stereo unspecified)	56.2µM	?	?	2.82µM	i	22.4µM
COc1cccc2cc(C(=O)C3=C(O)C(=O)N(CCN4CCOCC4)C3c3ccc(C)o3)oc12 (stereo unspecified)	i	i	?	32µM	i	i
CC(C)c1ccc(C(=O)N2CCOCC2c2cc(C(=O)Nc3ccccc3)no2)cc1 (stereo unspecified)	nt	i	nt	nt	nt	nt
Cc1cc2c(OCC(CNC(C)(C)C)OC(=O)c3ccccc3)cccc2[nH]1 (stereo unspecified)	nt	nt	nt	16µM	nt	i
Cc1cccc(CCNC(=O)C2CCN(c3ncnc4c3nc3n4CCCCC3)CC2)c1	i	nt	i	i	i	nt
CCC(C)(CCN1CCOCC1)N(Cc1cc2ccccc2n(C)c1=O)C(=O)C1CCCCC1 (stereo unspecified)	i	nt	nt	nt	nt	nt
O=C(NCCNc1ccccc1[N+](=O)[O-])c1cc(F)c(F)cc1Cl	i	i	i	?	i	i
O=C(CSc1ncnc2scc(-c3ccccc3)c12)N1CCN(c2ccccc2F)CC1	i	i	i	i	i	i
O=C1c2ccccc2C(=O)c2c1cccc2N(CCO)CCO	?	i	50µM	45µM	?	i
O=C(NCc1ccccc1F)C(=O)NCC(c1ccc2c(c1)OCO2)N1CCOCC1 (stereo unspecified)	?	nt	i	i	i	nt
CS(=O)(=O)c1nc([N+](=O)[O-])nn1CCCc1ccccc1	i	i	nt	nt	i	nt
Oc1ccc2ccccc2c1C=NC12CN3CCN(CN(C3)C1)C2	79µM	5.3µM	?	?	?	?
CC(=O)Nc1ccc(S(=O)(=O)NNC(=O)COc2cccc(C)c2)cc1	50µM	24µM	i	6.3µM	i	79µM
O=c1cc(C(F)(F)F)nc(-n2[nH]c3c(c2=O)CCCC3)[nH]1	i	i	2.5µM	?	i	i
CCOC(=O)Cc1cnc(NC(=O)Cn2nnc(-c3ccc(OCC)cc3)n2)s1	i[11.4 µM]	24µM	i	i	i	i
Cc1cc(C)c2cc(C(=O)Nc3ccc(C)c(F)c3)[nH]c2c1	i	i	i	45µM	i	i
COc1cc(/C=C2\CCc3c2nc2ccccc2c3C(=O)O)cc(OC)c1OC	89µM	17µM	45µM	14µM	i	?
SMILES	JMJD2A Tudor inh	PLK1 PBD block	BAZ2B block	G9a block	HP1b binding inh	Sfp PPTase inh
Cn1c(N)c(C(=O)NCc2ccccc2Cl)sc1=S	i	i	i	i[12.7 µM]	i	i
CNC1CCC(c2ccc(Cl)c(Cl)c2)c2ccccc21 (stereo unspecified)	nt	nt	nt	i[2.33 µM]	nt	i
CCSC(C)CC1CC(=O)CC(=O)C1 (stereo unspecified)	i	i	i	56µM	i	i
CC1=C(C)C(=O)C(CCCCC#CCCCC#CCO)=C(C)C1=O	40µM	?	40µM	19µM	?	?
CCCn1c(N)c(N(CCOC)C(=O)COC(=O)c2ccccc2NCCO)c(=O)[nH]c1=O	i	i	i	8.91µM	i	nt
CC(O)(c1cccnc1)c1nc(-c2cccc(C#N)c2)cs1 (stereo unspecified)	nt	i	nt	nt	nt	nt
CCOC(=O)c1c(CC(C)C)csc1NC(=O)CCl	i[11.4 µM]	3µM	i	i	?	i
COc1ccc(C2=NO[C@@H]3C(=O)N(c4c(C)cccc4C)C(=O)[C@H]23)cc1OC	i	i	i	50.1µM	i	i
Cc1c([N+](=O)[O-])c(C(=O)Sc2ccc(Br)cc2)nn1C	i	?	i	25µM	i	i
CSc1nsc(SCC(=O)Nc2ccccc2F)n1	i	i	i	i	i	i
CCCCNC(=O)c1cc2c(C)cc(C)cc2[nH]1	i	i	i	50µM	i	i
Cc1ccc(NC(=O)CSCC(=O)N2CCCc3ccccc32)cc1	i	i	i	45µM	i	nt
CCOc1ccccc1CN1CCC(O)CC1	5.6µM	i	?	i[12.7 µM]	?	i
COc1cc(/C=C(/C(=O)O)c2ccc(-c3ccccc3)cc2)cc(OC)c1OC	i	i	i	i	i	i
CC(C)O/C(=N\S(=O)(=O)c1ccc(Cl)cc1)c1ccccc1	i	i	i	i	i	i
Cc1ccc(S(=O)(=O)N2CCN(C(=O)COC(=O)CNC(=O)c3ccccc3)CC2)c(C)c1	i	i	i	i	i	nt
CCC(=O)Nc1ccc(Cl)c(NC(=S)NC(C)=O)c1	i	i	i	28.2µM	i	i
COc1ccc2nc(NC3=NCCC3)sc2c1	i	i	i	i	i	i
CCc1ccccc1OC[C@@H](O)CN[C@H]1CCCc2ccccc21	39.8µM	i	?	3.98µM	i	50.1µM
COC1CC(O[C@H]2/C(C)=C/CC3CC(C[C@]4(CCC(C)C(C5CCCCC5)O4)O3)OC(=O)[C@H]3C=C(C)/C(=N/O)C4OC/C(=C\C=C\[C@@H]2C)[C@@]43O)OC(C)C1O (stereo partly specified)	nt	nt	nt	i[2.33 µM]	nt	i
CCc1ccc(NS(=O)(=O)c2ccc3[nH]cc(C(=O)N(C)Cc4ccco4)c(=O)c3c2)cc1	i	i	?	89µM	i	i
O=C(NCCCNC(=O)c1ccccn1)c1ccc(Cl)cc1	i	i	i	i	i	i
COc1ccc(C2=NN(c3ccccc3)C(=O)/C2=C\c2ccc(O)c(OC)c2)cc1	16µM	?	25µM	16µM	16µM	i
O=C(Cn1cnc([N+](=O)[O-])n1)N/N=C/c1cc(Cl)ccc1O	32µM	i	28µM	i	i	i
N[C@@H](Cc1ccc(F)cc1)C(=O)O	i	i	nt	10µM!	i	nt

Bioassay records: PubChem, National Center for Advancing Translational Sciences (NCATS)
